# PubChem BioAssay AID1159580 (chemical genetic matrix, 2015)
# Out of some 5,500 compounds screened, about 2,000 (36%) were called active. About 18% were inconclusive and are not listed. The list shows a part of the results. Unmarked numbers belong to inactive results. Rule as the data show it: active = normalized growth mostly below about 0.91 (no sharp cut-off); inconclusive = no clear call, values can overlap the other calls; inactive = mostly above about 0.92.
# Assay: chemical genetic growth profiling, strain panel (AID 1159580);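 also: tested at 20 µM; growth read once vehicle control cultures reached saturation at 30 °C; 1 = growth at the plate median or of vehicle wells; lower values mean less growth of the strain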
# Conditions: growth OD
# [1] = S. cerevisiae deletion strains, locus YDL101C, strain DUN1, active compounds read low
# [2] = S. cerevisiae deletion strains, locus YHR030C, strain SLT2, active compounds read low
# [3] = S. cerevisiae deletion strains, locus YAL013W, strain DEP1, active compounds read low
# [4] = S. cerevisiae deletion strains, locus YBR229C, strain ROT2, active compounds read low
# [5] = S. cerevisiae deletion strains, locus YDR150W, strain NUM1, active compounds read low
# [6] = S. cerevisiae deletion strains, locus YEL061C, strain CIN8, active compounds read low
# [7] = S. cerevisiae deletion strains, locus YGR078C, strain PAC10, active compounds read low
# [8] = S. cerevisiae deletion strains, locus YGR229C, strain SMI1, active compounds read low
# [9] = S. cerevisiae deletion strains, locus YHR087W, strain rtc3, active compounds read low
# [10] = S. cerevisiae deletion strains, locus YJR043C, strain POL32, active compounds read low
# [11] = S. cerevisiae deletion strains, locus YJR075W, strain HOC1, active compounds read low
# [12] = S. cerevisiae deletion strains, locus YKL190W, strain CNB1, active compounds read low
# [13] = S. cerevisiae deletion strains, locus YLR039C, strain RIC1, active compounds read low
# [14] = S. cerevisiae deletion strains, locus YLR058C, strain SHM2 (second series), active compounds read low
# [15] = S. cerevisiae deletion strains, locus YLR085C, strain ARP6, active compounds read low
# [16] = S. cerevisiae deletion strains, locus YLR262C, strain YPT6, active compounds read low
# [17] = S. cerevisiae deletion strains, locus YML094W, strain GIM5, active compounds read low
# [18] = S. cerevisiae deletion strains, locus YMR219W, strain ESC1, active compounds read low
# [19] = S. cerevisiae deletion strains, locus YMR263W, strain SAP30, active compounds read low
# [20] = S. cerevisiae deletion strains, locus YNL128W, strain TEP1, active compounds read low
# [21] = S. cerevisiae deletion strains, locus YNL153C, strain GIM3, active compounds read low
# [22] = S. cerevisiae deletion strains, locus YNL298W, strain CLA4 (second series), active compounds read low
# [23] = S. cerevisiae deletion strains, locus YNL322C, strain KRE1, active compounds read low
# [24] = S. cerevisiae deletion strains, locus YNR030W, strain Alg12, active compounds read low
# [25] = S. cerevisiae deletion strains, locus YPL055C, strain LGE1, active compounds read low
# [26] = S. cerevisiae deletion strains, locus YPL241C, strain CIN2, active compounds read low
# [27] = S. cerevisiae deletion strains, locus YPR135W, strain CTF4, active compounds read low
smiles,measurement,setting,value
FC(F)(F)c1ccc(NC(=S)Nc2ccc(C(F)(F)F)cc2Cl)c(Cl)c1,normalized growth,"S. cerevisiae deletion strains, locus YAR019C, strain CDC15, active compounds read low",0.964
same,normalized growth,"S. cerevisiae deletion strains, locus YBL105C, strain PKC1, active compounds read low",0.969
same,normalized growth,"S. cerevisiae deletion strains, locus YBR135W, strain CKS1, active compounds read low",0.955
same,normalized growth,"S. cerevisiae deletion strains, locus YBR136W, strain MEC1, active compounds read low",0.969
same,normalized growth,"S. cerevisiae deletion strains, locus YBR160W, strain CDC28, active compounds read low",0.948
same,normalized growth,"S. cerevisiae deletion strains, locus YDL017W, strain CDC7, active compounds read low",0.965
same,normalized growth,"S. cerevisiae deletion strains, locus YDL028C, strain MPS1, active compounds read low",0.952
same,normalized growth,[1],0.993
same,normalized growth,"S. cerevisiae deletion strains, locus YDL108W, strain KIN28, active compounds read low",0.946
same,normalized growth,"S. cerevisiae deletion strains, locus YDL132W, strain cdc53, active compounds read low",0.949
same,normalized growth,"S. cerevisiae deletion strains, locus YDL214C, strain PRR2, active compounds read low",0.921
same,normalized growth,"S. cerevisiae deletion strains, locus YDR052C, strain DBF4, active compounds read low",0.979
same,normalized growth,"S. cerevisiae deletion strains, locus YDR054C, strain cdc34, active compounds read low",0.976
same,normalized growth,"S. cerevisiae deletion strains, locus YDR226W, strain ADK1, active compounds read low",0.936
same,normalized growth,"S. cerevisiae deletion strains, locus YDR477W, strain SNF1, active compounds read low",0.938
same,normalized growth,"S. cerevisiae deletion strains, locus YER123W, strain YCK3, active compounds read low",0.902
same,normalized growth,"S. cerevisiae deletion strains, locus YER133W, strain GLC7, active compounds read low",0.933
same,normalized growth,"S. cerevisiae deletion strains, locus YFL009W, strain cdc4, active compounds read low",0.921
same,normalized growth,"S. cerevisiae deletion strains, locus YFL029C, strain CAK1, active compounds read low",0.968
same,normalized growth,"S. cerevisiae deletion strains, locus YFR003C, strain YPI1, active compounds read low",0.955
same,normalized growth,"S. cerevisiae deletion strains, locus YFR019W, strain FAB1, active compounds read low",0.932
same,normalized growth,"S. cerevisiae deletion strains, locus YFR028C, strain CDC14, active compounds read low",0.953
same,normalized growth,"S. cerevisiae deletion strains, locus YGR040W, strain KSS1, active compounds read low",0.929
same,normalized growth,"S. cerevisiae deletion strains, locus YGR052W, strain FMP48, active compounds read low",0.937
same,normalized growth,"S. cerevisiae deletion strains, locus YGR092W, strain DBF2, active compounds read low",0.911
same,normalized growth,[2],0.83 (active)
same,normalized growth,"S. cerevisiae deletion strains, locus YHR079C, strain IRE1, active compounds read low",0.948
same,normalized growth,"S. cerevisiae deletion strains, locus YHR082C, strain KSP1, active compounds read low",0.926
same,normalized growth,"S. cerevisiae deletion strains, locus YHR205W, strain SCH9, active compounds read low",0.919
same,normalized growth,"S. cerevisiae deletion strains, locus YIL147C, strain SLN1, active compounds read low",0.962
same,normalized growth,"S. cerevisiae deletion strains, locus YJL095W, strain BCK1, active compounds read low",0.919
same,normalized growth,"S. cerevisiae deletion strains, locus YJL128C, strain PBS2, active compounds read low",0.956
same,normalized growth,"S. cerevisiae deletion strains, locus YJL157C, strain FAR1, active compounds read low",0.928
same,normalized growth,"S. cerevisiae deletion strains, locus YJR016C, strain ILV3, active compounds read low",0.966
same,normalized growth,"S. cerevisiae deletion strains, locus YJR066W, strain TOR1 (second series), active compounds read low",0.95
same,normalized growth,"S. cerevisiae deletion strains, locus YJR066W, strain TOR1, active compounds read low",0.886
same,normalized growth,"S. cerevisiae deletion strains, locus YKL048C, strain ELM1, active compounds read low",0.946
same,normalized growth,"S. cerevisiae deletion strains, locus YKL067W, strain YNK1, active compounds read low",0.907
same,normalized growth,"S. cerevisiae deletion strains, locus YKL101W, strain HSL1, active compounds read low",0.898
same,normalized growth,"S. cerevisiae deletion strains, locus YKL193C, strain SDS22, active compounds read low",0.954
same,normalized growth,"S. cerevisiae deletion strains, locus YKL203C, strain TOR2, active compounds read low",1.03
same,normalized growth,"S. cerevisiae deletion strains, locus YLR113W, strain HOG1, active compounds read low",0.836 (active)
same,normalized growth,"S. cerevisiae deletion strains, locus YLR133W, strain CKI1, active compounds read low",0.923
same,normalized growth,"S. cerevisiae deletion strains, locus YLR403W, strain SFP1, active compounds read low",0.949
same,normalized growth,"S. cerevisiae deletion strains, locus YML070W, strain DAK1, active compounds read low",0.902
same,normalized growth,"S. cerevisiae deletion strains, locus YMR001C, strain CDC5, active compounds read low",0.961
same,normalized growth,"S. cerevisiae deletion strains, locus YMR205C, strain PFK2 (second series), active compounds read low",0.929
same,normalized growth,"S. cerevisiae deletion strains, locus YMR277W, strain FCP1, active compounds read low",0.944
same,normalized growth,"S. cerevisiae deletion strains, locus YNL006W, strain LST8, active compounds read low",0.961
same,normalized growth,"S. cerevisiae deletion strains, locus YNL020C, strain ARK1, active compounds read low",0.887
same,normalized growth,"S. cerevisiae deletion strains, locus YNL161W, strain CBK1, active compounds read low",0.967
same,normalized growth,"S. cerevisiae deletion strains, locus YNL183C, strain NPR1, active compounds read low",0.929
same,normalized growth,"S. cerevisiae deletion strains, locus YNL207W, strain RIO2, active compounds read low",0.948
same,normalized growth,"S. cerevisiae deletion strains, locus YNL222W, strain SSU72, active compounds read low",0.95
same,normalized growth,"S. cerevisiae deletion strains, locus YNL307C, strain MCK1 (second series), active compounds read low",0.888
same,normalized growth,"S. cerevisiae deletion strains, locus YOL078W, strain AVO1, active compounds read low",0.955
same,normalized growth,"S. cerevisiae deletion strains, locus YOL136C, strain PFK27, active compounds read low",0.908
same,normalized growth,"S. cerevisiae deletion strains, locus YOR061W, strain CKA2, active compounds read low",0.911
same,normalized growth,"S. cerevisiae deletion strains, locus YOR119C, strain RIO1, active compounds read low",0.954
same,normalized growth,"S. cerevisiae deletion strains, locus YOR231W, strain MKK1, active compounds read low",0.92
same,normalized growth,"S. cerevisiae deletion strains, locus YOR329C, strain SCD5, active compounds read low",0.971
same,normalized growth,"S. cerevisiae deletion strains, locus YPL031C, strain PHO85, active compounds read low",0.945
same,normalized growth,"S. cerevisiae deletion strains, locus YPL153C, strain RAD53, active compounds read low",0.927
same,normalized growth,"S. cerevisiae deletion strains, locus YPL204W, strain HRR25, active compounds read low",0.916
same,normalized growth,"S. cerevisiae deletion strains, locus YPL209C, strain IPL1, active compounds read low",0.972
same,normalized growth,"S. cerevisiae deletion strains, locus YPL256C, strain CLN2, active compounds read low",0.929
same,normalized growth,"S. cerevisiae deletion strains, locus YPR025C, strain CCL1, active compounds read low",0.966
same,normalized growth,"S. cerevisiae deletion strains, locus YPR106W, strain ISR1, active compounds read low",0.956
same,normalized growth,"S. cerevisiae deletion strains, locus YPR111W, strain DBF20, active compounds read low",0.929
same,normalized growth,"S. cerevisiae deletion strains, strain NNK1, active compounds read low",0.959
same,normalized growth,"S. cerevisiae deletion strains, strain TSCII, active compounds read low",0.97
NNC(=S)Nc1cc(C(F)(F)F)ccc1Cl,normalized growth,[3],0.926 (active)
same,normalized growth,[4],0.87 (active)
same,normalized growth,"S. cerevisiae deletion strains, locus YCL061C, strain MRC1, active compounds read low",0.828 (active)
same,normalized growth,[1],0.875 (active)
same,normalized growth,"S. cerevisiae deletion strains, locus YDL134C, strain PPH21, active compounds read low",0.86 (active)
same,normalized growth,[5],0.872
same,normalized growth,[6],0.807 (active)
same,normalized growth,[7],0.848 (active)
same,normalized growth,[8],0.997
same,normalized growth,[2],0.324 (active)
same,normalized growth,[9],0.938
same,normalized growth,[10],0.88 (active)
same,normalized growth,[11],0.92
same,normalized growth,[12],0.64 (active)
same,normalized growth,[13],0.711 (active)
same,normalized growth,[14],0.977
same,normalized growth,[15],0.298 (active)
same,normalized growth,[16],0.804 (active)
same,normalized growth,[17],0.81 (active)
same,normalized growth,[18],0.978
same,normalized growth,[19],0.914
same,normalized growth,[20],0.858 (active)
same,normalized growth,[21],0.899 (active)
same,normalized growth,[22],0.408 (active)
same,normalized growth,[23],0.993
same,normalized growth,[24],0.525 (active)
same,normalized growth,[25],0.786 (active)
same,normalized growth,[26],0.664 (active)
same,normalized growth,[27],0.373 (active)
NC(=S)Nc1cc(Cl)ccc1Cl,normalized growth,[3],0.99
same,normalized growth,[4],0.976
same,normalized growth,[1],0.975
same,normalized growth,[5],0.906
same,normalized growth,[6],0.961
same,normalized growth,[7],0.975
same,normalized growth,[8],1
same,normalized growth,[2],0.888
same,normalized growth,[9],0.953
same,normalized growth,[10],0.997
same,normalized growth,[11],0.997
same,normalized growth,[12],0.999
same,normalized growth,[13],0.947
same,normalized growth,[14],0.981
same,normalized growth,[15],0.919
same,normalized growth,[16],0.979
same,normalized growth,[17],0.915
same,normalized growth,[18],1
same,normalized growth,[19],0.969
same,normalized growth,[20],0.993
same,normalized growth,[21],1
same,normalized growth,[22],0.944
same,normalized growth,[23],0.987
same,normalized growth,[24],0.988
same,normalized growth,[25],0.835
same,normalized growth,[26],0.988
same,normalized growth,[27],0.84
same,normalized growth,"S. cerevisiae strains, strain wild type, active compounds read low",0.99
